Laboratory results reported in the supplement of paper PMC10849652.
Of roughly 7,900 targets only a part is listed; those with a hit were picked by preference. About 0.6% of all pairs of compound and target were hits.

What was measured:
Experiment in all cases: log2 fold change, soluble protein after heating vs DMSO (PISA); higher = thermal stabilisation; K562 cells, 10 uM, 30 min; active = over 0.2 and 3.5 SD of the protein, either way, in both replicates (recomputed)
[1] = compound: COC1=CC=C(C=C1)CN2C=CC3=C2C=C(C=C3)C(=O)NO
Summary of the method: (§1)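 Soluble protein was quantified by TMTpro 16plex LC-MS/MS after channel sums were equalised. It was obtained as the supernatant after 21,000xg for 90 min from pooled aliquots of K562 cells (2×10^6 cells/mL, 10 μM compound, 30 min) heated for 3 min across 48°C-58°C and extracted in PBS with 0.5% NP-40 at 4°C. Thermal stability values are relative to control samples and come from duplicates. They are given as log2 fold changes.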

[2] = compound: CON(C)C(=O)N1N=C(c2cc(F)ccc2F)S[C@@]1(CCCN)c1ccccc1 [filanesib]
Summary of the method: as §1

[3] = compound: CO[C@H]1C[C@@H]2CC[C@@H](C)[C@@](O)(O2)C(=O)C(=O)N2CCCC[C@H]2C(=O)O[C@H]([C@H](C)C[C@@H]2CC[C@H](n3cnnn3)[C@H](OC)C2)CC(=O)[C@H](C)/C=C(\C)[C@@H](O)[C@@H](OC)C(=O)[C@H](C)C[C@H](C)/C=C/C=C/C=C/1C [zotarolimus]
Summary of the method: as §1

[4] = compound: COc1cc(C(=O)O)ccc1NC(=O)[C@@H]1N[C@@H](CC(C)(C)C)[C@](C#N)(c2ccc(Cl)cc2F)[C@H]1c1cccc(Cl)c1F [idasanutlin]
Summary of the method: as §1

[5] = compound: COc1cc(Nc2ncc3c(n2)-c2ccc(Cl)cc2C(c2c(F)cccc2OC)=NC3)ccc1C(=O)O [alisertib]
Summary of the method: as §1

[6] = compound: COc1cc2nc(-c3cc(F)ccc3O)nc(N[C@@H]3CNC[C@H]3C(C)(C)O)c2cc1OC
Summary of the method: as §1

[7] = compound: COc1cc2ncnc(Nc3ccc(F)c(Cl)c3)c2cc1OCCCN1CCOCC1 [gefitinib]
Summary of the method: as §1

[8] = compound: COc1cccc2cc(-c3nc([C@H]4CC[C@H](C(=O)O)CC4)n4ncnc(N)c34)[nH]c12
Summary of the method: as §1

[9] = compound: CS(=O)(=O)CCNCc1ccc(-c2ccc3ncnc(Nc4ccc(OCc5cccc(F)c5)c(Cl)c4)c3c2)o1 [lapatinib]
Summary of the method: as §1

[10] = compound: CS(=O)(=O)N1CCN(Cc2cc3nc(-c4cccc5[nH]ncc45)nc(N4CCOCC4)c3s2)CC1 [pictilisib]
Summary of the method: as §1

Measured: log2 fold change

PLCG1 isoform 2 (UniProt P19174)
UniProt P19174, sequence (P19174 whole entry, looked up): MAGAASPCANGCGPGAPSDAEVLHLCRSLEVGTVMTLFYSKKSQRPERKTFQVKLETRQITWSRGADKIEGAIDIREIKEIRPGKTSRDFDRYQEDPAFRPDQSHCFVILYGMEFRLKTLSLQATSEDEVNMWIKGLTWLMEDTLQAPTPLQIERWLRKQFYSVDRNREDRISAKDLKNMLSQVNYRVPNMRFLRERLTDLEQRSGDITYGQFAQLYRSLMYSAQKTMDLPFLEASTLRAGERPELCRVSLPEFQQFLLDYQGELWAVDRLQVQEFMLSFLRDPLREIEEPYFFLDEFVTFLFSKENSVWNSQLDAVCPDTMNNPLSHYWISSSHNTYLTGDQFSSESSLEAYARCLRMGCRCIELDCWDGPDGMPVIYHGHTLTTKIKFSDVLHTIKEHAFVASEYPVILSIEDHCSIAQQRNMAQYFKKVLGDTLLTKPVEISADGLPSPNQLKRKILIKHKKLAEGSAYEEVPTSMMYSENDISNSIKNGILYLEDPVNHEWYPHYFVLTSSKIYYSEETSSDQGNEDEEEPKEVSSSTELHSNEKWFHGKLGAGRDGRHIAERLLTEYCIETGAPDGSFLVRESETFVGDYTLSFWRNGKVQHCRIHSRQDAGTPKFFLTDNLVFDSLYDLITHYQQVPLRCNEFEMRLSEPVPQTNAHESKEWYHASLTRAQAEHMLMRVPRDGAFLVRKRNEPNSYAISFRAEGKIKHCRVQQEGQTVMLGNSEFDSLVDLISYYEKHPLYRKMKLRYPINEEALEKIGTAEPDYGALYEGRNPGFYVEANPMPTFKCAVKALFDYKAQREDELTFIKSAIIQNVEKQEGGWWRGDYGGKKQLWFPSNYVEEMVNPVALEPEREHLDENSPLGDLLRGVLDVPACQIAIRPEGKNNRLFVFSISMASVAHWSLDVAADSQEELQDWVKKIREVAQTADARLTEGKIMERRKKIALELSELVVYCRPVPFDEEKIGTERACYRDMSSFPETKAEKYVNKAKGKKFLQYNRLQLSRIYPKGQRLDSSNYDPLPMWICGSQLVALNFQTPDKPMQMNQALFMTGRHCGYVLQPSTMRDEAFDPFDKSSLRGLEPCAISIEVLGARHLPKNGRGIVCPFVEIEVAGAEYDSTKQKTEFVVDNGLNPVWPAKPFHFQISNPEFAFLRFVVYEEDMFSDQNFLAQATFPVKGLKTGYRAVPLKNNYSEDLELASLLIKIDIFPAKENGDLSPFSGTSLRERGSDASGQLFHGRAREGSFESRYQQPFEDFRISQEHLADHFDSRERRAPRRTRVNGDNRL
inactive: [1] 0.104 | [2] -0.139 | [3] 0.038 | [4] 0.017 | [5] 0.05 | [6] 0.012 | [7] -0.047 | [8] 0.029 | [9] -0.003 | [10] 0.046

PRCP (UniProt P42785)
inactive: [1] 0.009 | [2] -0.038 | [3] -0.007 | [4] -0.055 | [5] -0.013 | [6] -0.074 | [7] 0.029 | [8] 0.065 | [9] -0.014 | [10] 0.019

PPM1G (UniProt O15355)
inactive: [1] -0.011 | [2] 0.014 | [3] 0.028 | [4] 0.066 | [5] 0.019 | [6] 0.081 | [7] 0.044 | [8] -0.089 | [9] -0.052 | [10] 0.093

PXK (UniProt Q7Z7A4)
inactive: [1] 0.105 | [2] -0.005 | [3] 0.021 | [4] -0.035 | [5] -0.057 | [6] 0.069 | [7] -0.001 | [8] 0.015 | [9] 0.03 | [10] 0.127

PRMT3 (UniProt O60678)
inactive: [1] 0.026 | [2] -0.099 | [3] 0.008 | [4] -0.017 | [5] -0.005 | [6] 0.098 | [7] -0.122 | [8] -0.111 | [9] 0.013 | [10] 0.048

PTP4A2 (UniProt Q12974)
inactive: [1] 0.078 | [2] -0.062 | [3] -0.022 | [4] -0.079 | [5] -0.055 | [6] 0.033 | [7] -0.007 | [8] -0.11 | [9] -0.078

PTTG1IP (UniProt P53801)
UniProt P53801, sequence (P53801 whole entry, looked up): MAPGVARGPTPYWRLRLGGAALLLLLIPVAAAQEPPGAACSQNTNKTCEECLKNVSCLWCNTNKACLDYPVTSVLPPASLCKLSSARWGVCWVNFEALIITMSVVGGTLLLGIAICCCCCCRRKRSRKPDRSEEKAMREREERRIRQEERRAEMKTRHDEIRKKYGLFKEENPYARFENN
inactive: [1] -0.013 | [2] -0.186 | [3] -0.124 | [4] -0.004 | [5] -0.046 | [6] 0.038 | [7] 0.158 | [8] 0.007 | [9] -0.096 | [10] 0.086

PRKAR1A (UniProt P10644)
inactive: [1] 0.079 | [2] 0.042 | [3] 0.046 | [4] -0.045 | [5] -0.075 | [6] 0.131 | [7] 0.046 | [8] -0.132 | [9] 0 | [10] 0.206

PDPK1 (UniProt O15530)
UniProt O15530, sequence (O15530 whole entry, looked up): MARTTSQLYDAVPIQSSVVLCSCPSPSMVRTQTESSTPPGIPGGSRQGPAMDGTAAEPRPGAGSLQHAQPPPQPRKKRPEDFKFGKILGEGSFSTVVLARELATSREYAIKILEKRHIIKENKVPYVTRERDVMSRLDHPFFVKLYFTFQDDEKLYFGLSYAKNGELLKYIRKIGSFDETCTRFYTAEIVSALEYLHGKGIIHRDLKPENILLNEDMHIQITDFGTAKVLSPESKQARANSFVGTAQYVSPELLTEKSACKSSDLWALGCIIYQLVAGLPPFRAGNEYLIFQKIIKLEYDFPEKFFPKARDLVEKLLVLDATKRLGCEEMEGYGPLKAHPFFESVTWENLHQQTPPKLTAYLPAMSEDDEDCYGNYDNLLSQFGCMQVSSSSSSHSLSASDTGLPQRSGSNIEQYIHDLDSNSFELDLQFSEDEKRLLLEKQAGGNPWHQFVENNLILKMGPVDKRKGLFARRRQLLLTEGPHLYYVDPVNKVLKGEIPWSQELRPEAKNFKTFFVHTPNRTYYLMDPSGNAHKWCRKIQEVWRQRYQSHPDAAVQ
inactive: [1] -0.015 | [2] -0.097 | [3] 0.04 | [4] -0.048 | [5] -0.017 | [6] 0.011 | [7] -0.028 | [8] 0.01 | [9] -0.058 | [10] -0.179

PSMD1 (UniProt Q99460)
UniProt Q99460, sequence (Q99460 whole entry, looked up): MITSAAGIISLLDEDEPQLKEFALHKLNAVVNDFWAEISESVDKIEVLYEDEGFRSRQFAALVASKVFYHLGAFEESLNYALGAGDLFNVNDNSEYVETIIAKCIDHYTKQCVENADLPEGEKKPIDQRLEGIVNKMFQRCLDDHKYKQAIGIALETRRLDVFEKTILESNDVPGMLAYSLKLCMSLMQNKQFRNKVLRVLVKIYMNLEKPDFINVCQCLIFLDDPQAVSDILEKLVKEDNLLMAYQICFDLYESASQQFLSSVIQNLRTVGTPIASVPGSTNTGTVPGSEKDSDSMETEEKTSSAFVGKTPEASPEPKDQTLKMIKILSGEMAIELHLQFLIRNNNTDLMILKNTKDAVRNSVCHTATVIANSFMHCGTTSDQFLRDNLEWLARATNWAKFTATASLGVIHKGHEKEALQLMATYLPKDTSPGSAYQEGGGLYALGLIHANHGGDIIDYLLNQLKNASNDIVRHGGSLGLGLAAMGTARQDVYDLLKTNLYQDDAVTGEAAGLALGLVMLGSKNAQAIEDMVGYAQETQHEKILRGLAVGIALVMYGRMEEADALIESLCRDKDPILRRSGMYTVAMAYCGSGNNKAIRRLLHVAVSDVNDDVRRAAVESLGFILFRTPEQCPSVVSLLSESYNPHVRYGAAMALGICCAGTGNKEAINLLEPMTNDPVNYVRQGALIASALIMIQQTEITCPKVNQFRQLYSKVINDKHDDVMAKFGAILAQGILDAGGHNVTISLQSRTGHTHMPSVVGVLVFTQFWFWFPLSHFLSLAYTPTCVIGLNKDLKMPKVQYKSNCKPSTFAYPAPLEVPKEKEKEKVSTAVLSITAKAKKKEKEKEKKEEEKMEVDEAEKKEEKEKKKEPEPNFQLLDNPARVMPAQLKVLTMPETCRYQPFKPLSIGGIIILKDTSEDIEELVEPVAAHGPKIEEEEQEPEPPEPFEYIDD
inactive: [1] 0.009 | [2] -0.002 | [3] 0.011 | [4] -0.005 | [5] -0.126 | [6] -0.077 | [7] -0.046 | [8] -0.056 | [9] 0.069 | [10] -0.052

PIP4P1 isoform 2 (UniProt Q86T03)
inactive: [1] 0.089 | [3] 0.004 | [4] 0.002 | [5] 0.032 | [6] -0.072 | [7] -0.018 | [8] -0.058 | [9] 0.06 | [10] -0.061
active: [2] -0.32

PEF1 (UniProt Q9UBV8)
inactive: [1] -0.009 | [2] -0.038 | [3] 0.041 | [4] -0.009 | [5] -0.008 | [6] -0.089 | [7] -0.011 | [8] 0.058 | [9] 0.032 | [10] -0.076

PKM (UniProt P14618)
inactive: [1] 0 | [2] -0.048 | [3] -0.004 | [4] -0.04 | [5] -0.073 | [6] 0.012 | [7] -0.002 | [8] 0.054 | [9] -0.033 | [10] 0.026

POLR2D (UniProt O15514)
inactive: [1] 0.02 | [2] 0.009 | [3] -0.029 | [4] -0.083 | [5] -0.159 | [6] -0.021 | [7] -0.001 | [8] 0.043 | [9] 0.017 | [10] -0.026

PIGG (UniProt Q5H8A4)
UniProt Q5H8A4, sequence (Q5H8A4 whole entry, looked up): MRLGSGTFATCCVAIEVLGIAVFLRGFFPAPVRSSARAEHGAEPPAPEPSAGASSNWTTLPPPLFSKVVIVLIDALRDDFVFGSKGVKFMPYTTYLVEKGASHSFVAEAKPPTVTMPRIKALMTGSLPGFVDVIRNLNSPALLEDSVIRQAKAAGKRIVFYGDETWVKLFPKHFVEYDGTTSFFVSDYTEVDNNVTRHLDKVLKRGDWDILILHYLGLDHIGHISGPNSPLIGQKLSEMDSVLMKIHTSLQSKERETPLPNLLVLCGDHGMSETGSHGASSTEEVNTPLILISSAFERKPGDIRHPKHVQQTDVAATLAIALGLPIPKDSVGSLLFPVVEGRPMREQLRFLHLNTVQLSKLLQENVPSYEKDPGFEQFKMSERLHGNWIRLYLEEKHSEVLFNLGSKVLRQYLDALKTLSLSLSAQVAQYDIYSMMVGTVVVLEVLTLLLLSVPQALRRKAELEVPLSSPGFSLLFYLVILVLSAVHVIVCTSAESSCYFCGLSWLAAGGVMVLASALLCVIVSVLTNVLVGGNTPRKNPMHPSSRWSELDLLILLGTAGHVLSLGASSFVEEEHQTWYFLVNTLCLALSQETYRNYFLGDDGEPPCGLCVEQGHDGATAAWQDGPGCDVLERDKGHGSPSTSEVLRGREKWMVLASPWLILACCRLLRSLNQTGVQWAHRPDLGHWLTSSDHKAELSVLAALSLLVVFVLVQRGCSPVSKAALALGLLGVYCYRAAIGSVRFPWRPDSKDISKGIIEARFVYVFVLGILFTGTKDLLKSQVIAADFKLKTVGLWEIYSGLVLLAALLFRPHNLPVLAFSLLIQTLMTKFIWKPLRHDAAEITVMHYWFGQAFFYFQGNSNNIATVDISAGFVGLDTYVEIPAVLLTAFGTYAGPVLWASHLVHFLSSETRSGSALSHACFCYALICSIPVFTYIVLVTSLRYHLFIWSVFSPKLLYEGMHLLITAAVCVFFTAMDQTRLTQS
inactive: [1] -0.01 | [2] -0.062 | [3] 0.073 | [4] 0.019 | [5] -0.048 | [6] 0.098 | [7] -0.122 | [8] 0.049 | [9] 0.046 | [10] 0.017

PRPF38B (UniProt Q5VTL8)
inactive: [1] -0.004 | [2] 0.163 | [3] 0.016 | [4] 0.039 | [5] -0.09 | [6] 0.083 | [7] 0.002 | [8] 0.043 | [9] 0.027 | [10] 0.065

PRKAR2A (UniProt P13861)
active: [6] -0.493
inactive: [1] -0.033 | [2] -0.021 | [3] 0.013 | [4] -0.009 | [5] -0.058 | [7] 0.048 | [8] 0.006 | [9] 0.034 | [10] 0.057

PSMD5 (UniProt Q16401)
UniProt Q16401, sequence (Q16401 whole entry, looked up): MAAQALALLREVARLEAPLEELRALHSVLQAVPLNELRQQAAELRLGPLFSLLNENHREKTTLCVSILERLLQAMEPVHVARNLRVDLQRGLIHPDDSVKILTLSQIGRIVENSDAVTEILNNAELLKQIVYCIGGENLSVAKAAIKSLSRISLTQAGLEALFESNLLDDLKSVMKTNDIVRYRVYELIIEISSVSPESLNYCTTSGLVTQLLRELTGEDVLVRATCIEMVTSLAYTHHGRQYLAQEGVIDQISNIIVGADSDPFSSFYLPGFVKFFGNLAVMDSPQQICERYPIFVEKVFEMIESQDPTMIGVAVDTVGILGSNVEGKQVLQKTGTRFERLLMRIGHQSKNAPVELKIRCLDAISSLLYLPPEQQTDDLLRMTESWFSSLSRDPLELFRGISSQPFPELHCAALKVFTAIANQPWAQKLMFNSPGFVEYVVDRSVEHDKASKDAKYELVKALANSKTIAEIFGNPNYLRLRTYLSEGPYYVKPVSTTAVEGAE
inactive: [1] 0.024 | [2] -0.046 | [3] 0.013 | [4] -0.055 | [5] -0.055 | [6] -0.017 | [7] -0.013 | [8] 0 | [9] 0.017 | [10] -0.017

PRKACB isoform 2 (UniProt P22694)
inactive: [1] -0.045 | [2] -0.098 | [3] 0.021 | [4] -0.01 | [5] -0.037 | [6] 0.124 | [7] 0.015 | [8] 0.03 | [9] -0.018 | [10] -0.018

PGM3 isoform 4 (UniProt O95394)
inactive: [1] 0.052 | [2] -0.135 | [3] 0.007 | [4] -0.079 | [5] -0.007 | [6] 0 | [7] -0.028 | [8] -0.01 | [9] -0.014 | [10] -0.047

POLA1 (UniProt P09884)
inactive: [1] 0.053 | [2] -0.023 | [3] 0.008 | [4] 0.003 | [5] -0.053 | [6] 0.016 | [7] 0.015 | [8] -0.008 | [9] -0.005 | [10] 0.033

PURA (UniProt Q00577)
inactive: [1] -0.336 | [2] 0.277 | [3] -0.093 | [4] 0.179 | [5] -0.106 | [6] -0.052 | [7] -0.024 | [8] -0.113 | [9] 0.104 | [10] -0.071

PPIL4 (UniProt Q8WUA2)
UniProt Q8WUA2, sequence (Q8WUA2 whole entry, looked up): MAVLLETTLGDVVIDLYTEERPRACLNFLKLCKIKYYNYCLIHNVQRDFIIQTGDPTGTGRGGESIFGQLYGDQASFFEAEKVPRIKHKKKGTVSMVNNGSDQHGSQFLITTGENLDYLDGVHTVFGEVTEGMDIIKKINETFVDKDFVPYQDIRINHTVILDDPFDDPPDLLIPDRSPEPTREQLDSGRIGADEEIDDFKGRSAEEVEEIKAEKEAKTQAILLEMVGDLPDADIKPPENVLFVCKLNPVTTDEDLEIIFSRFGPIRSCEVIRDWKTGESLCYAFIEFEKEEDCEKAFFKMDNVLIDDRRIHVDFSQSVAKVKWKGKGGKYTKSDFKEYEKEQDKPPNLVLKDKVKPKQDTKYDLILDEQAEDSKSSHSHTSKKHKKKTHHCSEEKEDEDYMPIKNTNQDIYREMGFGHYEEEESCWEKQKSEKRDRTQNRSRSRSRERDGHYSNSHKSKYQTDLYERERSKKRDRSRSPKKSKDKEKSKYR
inactive: [1] -0.001 | [2] 0.116 | [3] 0.032 | [4] 0.101 | [5] -0.003 | [6] 0.015 | [7] 0.002 | [8] -0.005 | [9] 0.02 | [10] 0.018

POLR1A (UniProt O95602)
inactive: [1] 0.248 | [2] 0.075 | [3] -0.05 | [4] 0.063 | [5] -0.076 | [6] -0.007 | [7] 0.037 | [8] -0.008 | [9] 0.069 | [10] 0.078

POLR2B (UniProt P30876)
inactive: [1] 0.034 | [2] 0.031 | [3] -0.012 | [4] -0.039 | [5] -0.057 | [6] 0.214 | [7] 0.064 | [8] 0.007 | [9] -0.018 | [10] 0.076

PLEKHM2 (UniProt Q8IWE5)
inactive: [1] 0.007 | [2] -0.09 | [3] 0.053 | [4] -0.083 | [5] 0.044 | [6] -0.041 | [7] 0.075 | [8] -0.041 | [9] 0.084 | [10] 0.011

PSME4 (UniProt Q14997)
inactive: [1] -0.023 | [2] -0.091 | [3] 0.005 | [4] -0.123 | [5] -0.045 | [6] -0.03 | [7] -0.071 | [8] 0.037 | [9] 0.044 | [10] -0.045

PUM1 isoform 3 (UniProt Q14671)
inactive: [1] -0.003 | [2] 0.007 | [3] -0.023 | [4] 0.006 | [5] -0.039 | [6] -0.025 | [7] 0.025 | [8] -0.002 | [9] 0.004 | [10] -0.012

PHKG2 (UniProt P15735)
inactive: [1] 0.014 | [2] -0.01 | [3] -0.051 | [4] 0.007 | [5] -0.026 | [6] 0.219 | [7] -0.063 | [8] 0.015 | [9] 0.105 | [10] -0.055

PHKA2 (UniProt P46019)
inactive: [1] -0.17 | [2] -0.055 | [3] 0.022 | [4] -0.104 | [5] -0.067 | [6] 0.064 | [7] -0.006 | [8] 0.025 | [9] -0.037 | [10] 0.078
